Screening data from PubChem.
Tgondii IFNg: T. gondii growth inhibition with IFN-gamma, primary screen, cell-based | AID 1259416, 2018 | activity change, negative = inhibition, % (concentration not given with the values) | 69,000 compounds, 3.8% hits | Toxoplasma gondii growth in IFN-gamma-treated host cells; stronger effect = lower value; in the data active means activity change below about -70%, passing the limit was not always enough;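 further: host cells are HeLa cells infected with Toxoplasma gondii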
Hits are given with their value. This is one part of a sample in which hits are shown more often than they occur.

`Cc1ccc(-c2cc(-c3ccccc3)nc3sc4c(c23)CCCC4)cc1` gave Tgondii IFNg inactive.
`Cc1ccccc1NC(=O)Cn1ncc2c(N3CCN(c4ccccc4)CC3)ncnc21` gave Tgondii IFNg inactive.
Screening COc1cc(OC)c(NC(=O)c2nc(Nc3ccc(C)cc3)c3ccccc3n2)cc1Cl returned Tgondii IFNg inactive.
Screening C[C@H](CO)N1C[C@H](C)[C@H](CN(C)C(=O)C2CCCCC2)OCCCC[C@H](C)Oc2ccc(NS(=O)(=O)c3ccccc3)cc2C1=O returned Tgondii IFNg -102.2.
For c1ccc(-c2ccc(-c3nccn3CCc3cnccn3)s2)cc1 the results were Tgondii IFNg inactive.
`CS(=O)(=O)N1CCCC(Cc2cnc(Br)cn2)CC1` (configuration not stated) gave Tgondii IFNg inactive.
Screening COc1ccc(-n2c(=O)n(Cc3nc(-c4cccc(C)c4)oc3C)c(=O)c3cccnc32)cc1 returned Tgondii IFNg inactive.
`CCCC(=O)Nc1ccc2c(c1)OC[C@H](C)N(S(=O)(=O)c1cn(C)cn1)C[C@H](C)[C@@H](OC)CN(C)C2=O` gave Tgondii IFNg inactive.
Screening O=C(c1ccccc1Cn1cccn1)N1CCCC1c1ccc2c(c1)OCCCO2 (configuration not stated) returned Tgondii IFNg inactive.
`CC(C)c1ccc(-c2cc(N3CCN(C)CC3)nc(N)n2)cc1` gave Tgondii IFNg inactive.
For Cc1[nH]cnc1-c1c(-c2ccccc2)ncn1CC(=O)Nc1nccs1 the results were Tgondii IFNg inactive.
`Cc1ccc(C(NC(=O)c2cc(CN3CCOCC3)c(C)o2)c2ccncc2)cc1C` (configuration not stated) gave Tgondii IFNg inactive.
`N#C[C@H]1[C@H](c2ccccc2)[C@H](CO)N1C(=O)Nc1cccc(F)c1` gave Tgondii IFNg inactive.
`Cn1nc(C(=O)NCc2noc(-c3ccco3)n2)c2c1CCCC2` gave Tgondii IFNg inactive.
CN(C)C(=O)c1ccc2ncnc(N3CCCC3)c2c1 was read as Tgondii IFNg inactive.
Screening COc1ccc(N2C(=O)CC(N3CCN(c4nc5ccccc5s4)CC3)C2=O)cc1 (configuration not stated) returned Tgondii IFNg inactive.
Screening CCn1cc(C(CNC(=O)Nc2ccc(OC)cc2OC)c2cccnc2)c2ccccc21 (configuration not stated) returned Tgondii IFNg inactive.
COc1ccc(S(=O)(=O)N(C)C[C@@H]2Oc3ccc(NC(=O)Nc4ccc(C(F)(F)F)cc4)cc3C(=O)N([C@H](C)CO)C[C@@H]2C)cc1 was read as Tgondii IFNg inactive.
CCc1nc(SCC(=O)NCCc2c[nH]c3ccccc23)n[nH]1 was read as Tgondii IFNg inactive.
Cc1c(N(C)C)c(=O)n(-c2ccccc2)n1C was read as Tgondii IFNg inactive.
Cc1noc(C)c1S(=O)(=O)N(C)C[C@H]1Oc2c(NS(=O)(=O)c3cn(C)cn3)cccc2C(=O)N([C@@H](C)CO)C[C@@H]1C was read as Tgondii IFNg inactive.
`NC(=S)N=Nc1c(O)n(Cc2ccccc2)c2ccccc12` gave Tgondii IFNg -103.
For CCOC(=O)c1c(Sc2ccccc2)cnn1C(=O)Nc1cccc(Cl)c1 the results were Tgondii IFNg -78.9.
Screening OC1CCC(Nc2ncc3nc(Nc4c(F)cc(F)cc4F)n([C@H]4CCOC4)c3n2)CC1 (some centres not stated) returned Tgondii IFNg -73.3.
For Cc1ccc(C2(O)CCN(c3cncc(C(=O)N4CCCC4)n3)CC2)nc1 the results were Tgondii IFNg inactive.
`c1ccc(-c2ncn(CCCc3cccnc3)c2C2CCOC2)cc1` (configuration not stated) gave Tgondii IFNg inactive.
For c1ccc2c(N3CCOCC3)nc(N3CCOCC3)nc2c1 the results were Tgondii IFNg inactive.
Screening COc1ccc2c3c([nH]c2c1)[C@@H](CO)N(S(C)(=O)=O)CC31CN(CC2CCOCC2)C1 returned Tgondii IFNg inactive.
For c1ccc2c(N3CCN(Cc4cccc5nccnc45)CC3)ncnc2c1 the results were Tgondii IFNg inactive.
CCN1c2cc(C)ccc2-n2cccc2C12CCN(C(=O)Nc1cc(C)cc(C)c1)CC2 was read as Tgondii IFNg inactive.
`Cc1ccc2ccc3ccc(C)nc3c2n1` gave Tgondii IFNg -76.
For COc1cc(NCc2ccccc2CN2CCCC2=O)ncn1 the results were Tgondii IFNg inactive.
Screening Cc1cc(F)ccc1NC(=O)Cn1ncc2c(N3CCN(c4ccccc4)CC3)ncnc21 returned Tgondii IFNg inactive.
For O=C(Cn1c(=O)cc(C(=O)N2CCCC2)c2ccccc21)Nc1ccc(F)c(Cl)c1 the results were Tgondii IFNg inactive.
CCn1c(SCC(=O)Nc2ccc(N(C)C)cc2)nc2ccccc2c1=O was read as Tgondii IFNg inactive.
`CS(=O)(=O)NCC1CCN(C/C=C/c2ccc(F)cc2)C1` (configuration not stated) gave Tgondii IFNg inactive.
COc1cc(N2CCCC3(CCNC3=O)C2)ncn1 (configuration not stated) was read as Tgondii IFNg inactive.
O=C(Nc1ccc(F)c(Cl)c1)c1c(O)c2cccnc2n(-c2cccc(F)c2)c1=O was read as Tgondii IFNg -102.0.
For CCOc1ncnc2c1CCN(C(=O)c1ccc3[nH]ccc3c1)CC2 the results were Tgondii IFNg inactive.
`CO[C@@H]1CN(C)C(=O)c2cc(NC(=O)Nc3ccccc3F)ccc2OC[C@@H](C)N(C(=O)c2cnccn2)C[C@H]1C` gave Tgondii IFNg inactive.
`CCN1c2cc(C)ccc2-n2cccc2C12CCN(C(=O)Nc1ccccc1Cl)CC2` gave Tgondii IFNg -110.
Screening CC(C)Oc1ccc(CNC(=O)c2nc(Nc3ccccc3)c3ccccc3n2)cc1 returned Tgondii IFNg inactive.
Screening COc1cc(C(=O)Nc2ccc(N3CCCCC3)c(C(F)(F)F)c2)nc(OC)n1 returned Tgondii IFNg -82.
Cc1ccsc1[C@@H]1CCN(C(=O)CN(C)Cc2cccnc2)C[C@H]1O was read as Tgondii IFNg inactive.
For CCn1c(-c2cc(NC(=O)c3cncc(Br)c3)n[nH]2)cc2ccc(OC)cc21 the results were Tgondii IFNg -85.
CCc1ccc(S(=O)(=O)N2CC[C@H](O)[C@@H]2Cc2cnn(C)c2)cc1 was read as Tgondii IFNg inactive.
`CCN1C[C@]23CN(C(=O)COc4ccc(C)cc4)C[C@@H](C[C@H]2S1(=O)=O)O3` gave Tgondii IFNg inactive.
O=C(C[C@@H]1CC[C@H]2[C@@H](COC[C@@H](O)CN2Cc2ccc(F)cc2)O1)NCCc1ccccc1 was read as Tgondii IFNg inactive.
For COCCn1c2c([n+](Cc3cnccn3)c1C)C(=O)c1ccccc1C2=O the results were Tgondii IFNg -83.
For Cc1ccc(CN(Cc2ccncc2)Cc2cn(CCN(C)C)c3ccccc23)cc1 the results were Tgondii IFNg inactive.
Screening O=C(COc1ccc(Cl)cc1)NCc1ccccc1 returned Tgondii IFNg inactive.
For Cc1ccc(C(=O)N2CCN(c3nc(C)nc4sc5c(c34)CCCC5)CC2)cc1 the results were Tgondii IFNg -96.
CCN(Cc1nccn1C)C(=O)CC1C(=O)NCCN1Cc1cccnc1 (configuration not stated) was read as Tgondii IFNg inactive.
`Cc1cc(C)n(Cc2nc(-c3ccc(NC(=O)Cc4ccccc4C)cc3)oc2C)n1` gave Tgondii IFNg inactive.
Screening COCC(=O)N1CCC2(CC(C(=O)NCc3cnc(C)cn3)=NO2)C1 (configuration not stated) returned Tgondii IFNg inactive.
C[C@]12CCC(=O)C=C1[C@@H]1C[C@@H]1[C@H]1[C@@H]3[C@@H]4C[C@@H]4[C@@]4(CCC(=O)O4)[C@@]3(C)CC[C@@H]12 was read as Tgondii IFNg -85.
Screening Cc1ccc(C)c(C(NC(=O)Cc2c(C)[nH][nH]c2=O)c2cccnc2)c1 (configuration not stated) returned Tgondii IFNg inactive.
Screening CCOc1ccc(-c2nc(CNS(=O)(=O)c3ccccc3)c(C)o2)cc1 returned Tgondii IFNg inactive.
For COc1ccc(S(=O)(=O)N(C)C[C@H]2Oc3c(NC(=O)c4nc5ccccc5s4)cccc3C(=O)N([C@@H](C)CO)C[C@H]2C)cc1 the results were Tgondii IFNg -82.
